From PubChem BioAssay
CF NFkB block: blocks PAF-induced NF-kB reporter in cystic fibrosis cells. KKLEB NF-kB-GFP reporter, GFP fluorescence overnight. inhibition, % at 5 µM. AID 588850. 360,000 tested, 0.86% active;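 active means at least 50% inhibition at 5 µM, scaled per plate between neutral and stimulator controls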;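 further: PAF is a Pseudomonas aeruginosa culture filtrate used as stimulus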
TROY NFkB inh: TROY signaling inhibition; Q293 LMP1-TROYcd NF-kB luciferase reporter, 4 h; inhibition, % at 10 µM; 360,000 tested, 0.98% active; AID 1347056;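 active means compounds whose plate-normalised and pattern-corrected inhibition of the luciferase reporter signal at the single screening dose is 50% or more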
HIF-2a block: inhibitors of HIF-2a; 786-0 RCC cells HIF-2a reporter, luciferase luminescence, overnight; 360,000 tested, 0.72% active; inhibition, % at 18.8 µM;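 active means inhibition of the luminescence signal of 40% or more relative to plate controls, in a single-dose primary screen at 18.75 µM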
Peg3 prom inh-1: reduces Peg3 promoter-driven luciferase expression in HeLa; AID 588405; HeLa PEG-Prom luciferase reporter, luminescence, overnight; inhibition, % at 20 µM; 360,000 tested, 1.7% active;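 active means inhibition of at least 50% at 20 µM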
KKLEB cytotox: CF airway cell cytotoxicity counter-screen; AID 602141; 360,000 tested, 0.36% active; KKLEB CF airway cells viability, ATPlite luminescence, overnight; active compounds read low; cells stimulated with P. aeruginosa culture filtrate; activity change (cytotoxicity), % at 5 µM;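 active means corrected activity change at or below -50% at 5 µM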
TWEAK Fn14 block: blocks TWEAK-Fn14 interaction in a reporter cell assay | AID 1159606 | inhibition, % at 10 µM | TWEAK-stimulated Fn14 reporter cells, luciferase luminescence, 8 h | 360,000 tested, 2% active; in the data active means inhibition above about 50%
Peg3 prom inh-2: confirmation of Peg3 promoter inhibitors; shares compounds with Peg3 prom inh-1; HeLa PEG-Prom luciferase reporter, luminescence, overnight; inhibition, % at 20 µM; 1,300 tested, 84% active;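 active means at 20 µM dose, 40% or more inhibition averaged across four replicates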
CF NFkB conf: CF NF-kB inhibition confirmation, single concentration | shares compounds with CF NFkB block | KKLEB CF airway cells, PAF-induced NF-kB-GFP fluorescence, overnight | inhibition, % at 5 µM | 1,300 tested, 64% active; in the data active means inhibition above about 40%;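 further: stimulus PAF is a Pseudomonas aeruginosa filtrate and not platelet activating factor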
Mdm2 MdmX conf: Mdm2/MdmX (human) interaction inhibition, confirmed; shares compounds with HIF-2a block; SaOS-2 split-luciferase Mdm2/MdmX complementation, luminescence; inhibition, % at 8 µM; 740 tested, 99% active;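 active means mean inhibition of the luminescence signal across two replicates at or above 26 percent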
Target sequence (O15151 whole entry, looked up): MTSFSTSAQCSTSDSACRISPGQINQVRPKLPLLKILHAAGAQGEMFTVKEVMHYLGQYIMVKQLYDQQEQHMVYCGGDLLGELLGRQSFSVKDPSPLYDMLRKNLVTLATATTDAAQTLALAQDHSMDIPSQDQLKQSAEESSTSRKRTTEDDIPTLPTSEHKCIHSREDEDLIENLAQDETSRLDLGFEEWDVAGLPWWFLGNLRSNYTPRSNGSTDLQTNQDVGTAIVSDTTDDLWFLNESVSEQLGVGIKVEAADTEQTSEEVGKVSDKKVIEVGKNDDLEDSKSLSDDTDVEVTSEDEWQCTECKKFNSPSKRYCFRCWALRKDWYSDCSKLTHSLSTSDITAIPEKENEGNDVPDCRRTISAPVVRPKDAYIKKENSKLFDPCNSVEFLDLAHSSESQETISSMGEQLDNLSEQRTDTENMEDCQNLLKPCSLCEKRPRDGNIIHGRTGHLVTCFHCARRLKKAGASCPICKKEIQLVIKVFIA
Target sequence (Q00987 whole entry, looked up): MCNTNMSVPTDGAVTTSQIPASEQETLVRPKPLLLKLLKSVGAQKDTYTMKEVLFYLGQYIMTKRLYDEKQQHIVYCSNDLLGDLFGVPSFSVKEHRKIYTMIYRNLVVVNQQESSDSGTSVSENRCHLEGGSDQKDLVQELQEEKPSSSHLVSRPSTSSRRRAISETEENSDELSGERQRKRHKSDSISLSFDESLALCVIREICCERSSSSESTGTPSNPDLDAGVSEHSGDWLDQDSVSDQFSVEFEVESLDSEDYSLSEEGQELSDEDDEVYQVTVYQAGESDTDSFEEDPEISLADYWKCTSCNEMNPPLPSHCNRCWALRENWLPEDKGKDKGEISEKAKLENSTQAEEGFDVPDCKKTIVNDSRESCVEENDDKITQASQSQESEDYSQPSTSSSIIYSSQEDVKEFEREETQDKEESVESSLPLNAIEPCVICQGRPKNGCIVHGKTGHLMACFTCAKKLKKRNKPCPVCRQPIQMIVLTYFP
HIF-2a conf: confirmation of HIF-2a inhibitors. 786-0 RCC cells, HIF-2a luciferase reporter luminescence, overnight. 1,800 tested, 56% active. AID 651580. shares compounds with HIF-2a block. inhibition, % at 18.8 µM;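 active means mean inhibition across four replicates of at least 40 percent at the single tested concentration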
HIF-1a counter: inhibits HIF-1a reporter, a counter-screen for HIF-2a inhibitors; shares compounds with HIF-2a block; MiaPaCa-2 HIF-1a luciferase reporter, desferoxamine, overnight; inhibition, % at 18.8 µM; 1,800 tested, 72% active;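 active means mean inhibition of the reporter signal across four replicates at the single tested dose of 50% or more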
Numbers stand for hits; – = inactive; · = not tested or not shown. In the library only some 4% were active in any assay of this set; here they are far more common.

SMILES	CF NFkB block	TROY NFkB inh	HIF-2a block	Peg3 prom inh-1	KKLEB cytotox	TWEAK Fn14 block	Peg3 prom inh-2	HIF-2a conf	HIF-1a counter	others
Cc1ccc(C2=NN(C(=O)CCCC(=O)O)C(c3ccc4c(c3)OCO4)C2)cc1 (stereo not drawn)	–	–	–	–	–	–	·	·	·
COc1ccc(NC(=O)c2oc3ccccc3c2NC(=O)c2ccc(OC)c(OC)c2)c(OC)c1	–	–	–	–	–	–	·	·	·
COc1cc(/C=N/Nc2ccccc2[N+](=O)[O-])cc(OC)c1O	–	–	–	–	–	–	·	·	·
Cc1nc([N+](=O)[O-])c(SCC(N)=O)n1Cc1ccccc1	–	–	–	–	–	–	·	·	·
Cc1ccccc1OCC(O)CNC1CCC(NCC(O)COc2ccccc2C)CC1 (stereo not drawn)	–	–	93.5	101.2	–	–	99.5	–	104.9	Mdm2 MdmX conf=103.2
CCn1nc(C)cc1-c1nnc(Sc2ncc([N+](=O)[O-])s2)n1C	94.6	–	96.0	110.2	-82.1	–	99.9	·	·	Mdm2 MdmX conf=103.5
COc1ccc(-c2nc3ccc(Br)cn3c2CC(C)(C)C)cc1OC	–	–	–	–	–	–	·	·	·
NS(=O)(=O)c1ccc(CNC(=O)c2cc(-c3cccs3)nc3ccccc23)cc1	–	–	–	–	–	–	·	·	·
O=C(CCl)Nc1cccc(-c2cnc3ccccc3n2)c1	88	–	–	79	-64	85	92	·	·	Mdm2 MdmX conf=102
COc1ccc(C(CNC(=O)c2cc3ccccc3cc2O)N2CCOCC2)cc1 (stereo not drawn)	–	–	–	–	–	–	·	·	·
N#CC(C#N)=C1C=CC=CN1/C(=C\c1ccco1)C(=O)c1ccc(Cl)cc1	84.6	85.5	94.3	103.7	–	97.3	100.4	97.6	97.1	CF NFkB conf=–
CS(=O)(=O)Nc1cccc(NC(=O)C2Cc3c(-c4cccc(F)c4)ccnc3O2)c1 (stereo not drawn)	–	–	51.0	66.2	–	–	64.3	–	88.7
CCN(CC)CCN1C(=O)C(=O)/C(=C(/O)c2c(C)[nH]c(C(=O)OC)c2C)C1c1ccccc1OC (stereo not drawn)	–	–	–	–	–	–	·	·	·
CCc1ccc(OCC(=O)NC(=S)Nc2ccc(C(=O)O)cc2)cc1	–	–	–	–	–	–	·	·	·
Cc1ccc(C(=O)n2c(N)nc3ccccc32)cc1	–	73	42	80	–	99	–	69	87
Cc1cc(C(=O)CN2C(=O)c3ccccc3S2(=O)=O)c(C)n1C(C)C	–	84	76	68	–	93	74	86	82
CN1C[C@@H]2C[C@@H](C3=Cc4cc(Cl)ccc4OC3)N3CCC[C@@]23C1=O	–	–	–	–	–	–	·	·	·
CN1CCN(c2ccc(-c3ccc4ccccc4n3)cc2)CC1	–	92	87	105	-59	103	95	97	87
COC(=O)C1=C(C)N(Cc2ccccc2)C(=S)N[C@H]1c1cccc(C(F)(F)F)c1	–	–	–	–	–	–	·	·	·
CCOC(=O)[C@H]1[C@H]2COc3cc(OC)ccc3[C@@H]2N2C(=O)N(c3ccc(Cl)cc3)C(=O)[C@@]12C	–	–	–	–	–	–	·	·	·
C=CCn1c(C)cc(C(=O)CN2C(=O)c3ccccc3S2(=O)=O)c1C	–	88	95	93	–	104	96	99	104	Mdm2 MdmX conf=74
CCCNC(=O)COC(=O)c1ccccc1C(=O)c1ccc(Cl)c([N+](=O)[O-])c1	101.1	66.6	83.5	106.2	–	99.4	98.5	42.4	104.5	CF NFkB conf=109.4;Mdm2 MdmX conf=103.0
COc1ccc(-n2nc3c(N4CCC(C(=O)NCCc5ccco5)CC4)nnc(C)c3c2C)cc1	–	–	–	–	–	–	·	·	·
COC(=O)c1cc(=O)n(Cc2ccco2)c(=Nc2ccc(F)cc2)s1	–	–	49.1	82.0	–	56.5	84.2	60.3	96.8
Clc1cccc(-c2nc(-c3ccccn3)no2)c1	–	69.8	52.9	62.1	–	97.2	52.1	71.8	64.6
SMILES	CF NFkB block	TROY NFkB inh	HIF-2a block	Peg3 prom inh-1	KKLEB cytotox	TWEAK Fn14 block	Peg3 prom inh-2	HIF-2a conf	HIF-1a counter	others
Cc1ccc2nc(NC(=O)CSCC(=O)OCC(=O)c3ccccc3)sc2c1	–	73	71	53	–	96	71	75	74
COC(=O)c1ccc2nc(Nc3nc4ccc(F)cc4s3)sc2c1	–	79	89	79	–	92	90	98	88
Cc1cc(O)c(C(=O)/C=C/c2cccc([N+](=O)[O-])c2)c(=O)o1	–	–	–	–	–	–	·	·	·
O=C(Nc1cccc(S(=O)(=O)NC2=NCCC2)c1)C1CC(=O)N(c2ccc3c(c2)OCCO3)C1 (stereo not drawn)	–	–	–	–	–	–	·	·	·
O=C(NC1=C(NC2CCS(=O)(=O)C2)C(=O)c2ccccc2C1=O)c1ccccc1 (stereo not drawn)	79.3	56.4	–	67.7	–	92.5	48.7	·	·	Mdm2 MdmX conf=93.5
O=C(O)c1cccc(COc2ccccc2Cl)c1	–	–	77.1	92.1	–	73.2	82.2	92.6	–	Mdm2 MdmX conf=78.0
CN1C(=O)c2ccccc2CC12c1ccccc1C(=O)N2C (stereo not drawn)	–	–	–	–	–	–	·	·	·
CCOC(=O)Cc1csc(NC(=S)NC(=O)c2ccc(Cl)cc2)n1	–	–	95	51	–	–	70	98	97
O=C(O)c1ccc(Nc2nc3c(s2)CCCC3)cc1	–	–	46.0	66.7	–	90.9	54.2	63.7	51.7
O=[N+]([O-])c1cccc(C(=S)N2CCN(c3ccc(F)cc3)CC2)c1	–	–	–	–	–	–	·	·	·
N#Cc1cc2c(nc1SC1CC(=O)N(c3ccccc3)C1=O)CCC2 (stereo not drawn)	–	83.4	59.3	57.2	–	99.8	59.1	82.6	62.9
CC(C)N(C)c1ncnc2c1ncn2[C@H]1CN(CCc2ccccc2)C[C@@H](CO)O1	–	–	–	–	–	–	·	·	·
O=C1CCCc2ccccc2N1	–	–	–	–	–	–	·	·	·
Cc1c(NC(=O)CCC2CCCCC2)c(=O)n(-c2ccccc2)n1C	–	–	–	–	–	–	·	·	·
